# According to PubChem BioAssay AID1159580 (chemical genetic matrix, 2015):
# The whole screen tested about 5,500 compounds, of which about 2,000 (36%) were called active. Not shown: some 18% with an inconclusive outcome. The list shows a part of the results. A number with no mark means an inactive call. Cut-off read from the data, not from the text of the source: active = normalized growth mostly below about 0.91 (no sharp cut-off); inconclusive = no clear call, values can overlap the other calls; inactive = mostly above about 0.92.
# Assay: chemical genetic growth profiling, strain panel (AID 1159580);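 note: tested at 20 µM; growth read once vehicle control cultures reached saturation at 30 °C; 1 = growth at the plate median or of vehicle wells; lower values mean less growth of the strain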
# Conditions: S. cerevisiae deletion strains, growth OD
smiles,measurement,setting,value
C=C1CCC2C(CC2(C)C)C(=C)CC/C1=N\O (stereo not drawn),normalized growth,"locus YAL013W, strain DEP1, hits give low values",1
same,normalized growth,"locus YAL021C, strain ccr4, hits give low values",1.04
same,normalized growth,"locus YAL026C, strain drs2, hits give low values",1.01
same,normalized growth,"locus YAL030W, strain snc1, hits give low values",1
same,normalized growth,"locus YBL061C, strain skt5, hits give low values",0.999
same,normalized growth,"locus YBR009C, strain hhf1, hits give low values",0.99
same,normalized growth,"locus YBR021W, strain FUR4, hits give low values",0.89
same,normalized growth,"locus YBR023C, strain chs3, hits give low values",1.01
same,normalized growth,"locus YBR171W, strain sec66, hits give low values",0.993
same,normalized growth,"locus YBR229C, strain ROT2, hits give low values",1.02
same,normalized growth,"locus YBR231C, strain swc5, hits give low values",1.01
same,normalized growth,"locus YBR279W, strain paf1, hits give low values",1.01
same,normalized growth,"locus YCL011C, strain gbp2, hits give low values",0.997
same,normalized growth,"locus YCL016C, strain dcc1, hits give low values",0.994
same,normalized growth,"locus YCL029C, strain bik1, hits give low values",0.983
same,normalized growth,"locus YCL061C, strain MRC1, hits give low values",0.992
same,normalized growth,"locus YCL069W, strain vba3, hits give low values",1.01
same,normalized growth,"locus YCR088W, strain abp1, hits give low values",1
same,normalized growth,"locus YDL005C, strain med2, hits give low values",0.994
same,normalized growth,"locus YDL035C, strain GPR1, hits give low values",0.87
same,normalized growth,"locus YDL040C, strain nat1, hits give low values",0.998
same,normalized growth,"locus YDL074C, strain BRE1, hits give low values",0.82
same,normalized growth,"locus YDL101C, strain DUN1, hits give low values",0.986
same,normalized growth,"locus YDL134C, strain PPH21, hits give low values",1.01
same,normalized growth,"locus YDL185W, strain tfp1, hits give low values",0.978
same,normalized growth,"locus YDL192W, strain arf1, hits give low values",0.884 (active)
same,normalized growth,"locus YDR001C, strain nth1, hits give low values",1
same,normalized growth,"locus YDR069C, strain doa4, hits give low values",0.995
same,normalized growth,"locus YDR101C, strain arx1, hits give low values",0.947
same,normalized growth,"locus YDR137W, strain rgp1, hits give low values",0.949
same,normalized growth,"locus YDR150W, strain NUM1, hits give low values",1.03
same,normalized growth,"locus YDR159W, strain sac3, hits give low values",0.977
same,normalized growth,"locus YDR162C, strain NBP2, hits give low values",0.735 (active)
same,normalized growth,"locus YDR195W, strain ref2",1.01
same,normalized growth,"locus YDR297W, strain sur2, hits give low values",1.01
same,normalized growth,"locus YDR318W, strain mcm21, hits give low values",0.911 (active)
same,normalized growth,"locus YDR334W, strain swr1, hits give low values",1
same,normalized growth,"locus YDR335W, strain msn5, hits give low values",1
same,normalized growth,"locus YDR388W, hits give low values",0.964
same,normalized growth,"locus YDR392W, strain spt3, hits give low values",0.839
same,normalized growth,"locus YDR502C, strain sam2, hits give low values",0.927
same,normalized growth,"locus YEL003W, strain gim4, hits give low values",1
same,normalized growth,"locus YEL037C, strain rad23, hits give low values",0.993
same,normalized growth,"locus YEL061C, strain CIN8 (second series), hits give low values",1.01
same,normalized growth,"locus YEL061C, strain CIN8, hits give low values",1.01
same,normalized growth,"locus YER015W, strain faa2, hits give low values",1.01
same,normalized growth,"locus YER016W, strain bim1, hits give low values",1
same,normalized growth,"locus YER110C, hits give low values",1.02
same,normalized growth,"locus YER111C, strain swi4, hits give low values",1
same,normalized growth,"locus YER155C, strain BEM2 (second series), hits give low values",1
same,normalized growth,"locus YER155C, strain BEM2, hits give low values",0.992
same,normalized growth,"locus YER167W, strain BCK2, hits give low values",0.915
same,normalized growth,"locus YFR010W, strain ubp6, hits give low values",1
same,normalized growth,"locus YGL078C, strain dbp3, hits give low values",0.922 (active)
same,normalized growth,"locus YGL086W, strain mad1, hits give low values",0.923 (active)
same,normalized growth,"locus YGL167C, strain pmr1, hits give low values",0.996
same,normalized growth,"locus YGL173C, strain kem1, hits give low values",1
same,normalized growth,"locus YGL227W, strain vid30, hits give low values",1
same,normalized growth,"locus YGL240W, strain doc1, hits give low values",1
same,normalized growth,"locus YGL248W, strain PDE1, hits give low values",1.02
same,normalized growth,"locus YGL253W, strain hxk2, hits give low values",1
same,normalized growth,"locus YGR078C, strain PAC10, hits give low values",0.954
same,normalized growth,"locus YGR135W, strain pre9, hits give low values",0.924
same,normalized growth,"locus YGR229C, strain SMI1, hits give low values",0.738 (active)
same,normalized growth,"locus YGR252W, strain gcn5, hits give low values",0.799
same,normalized growth,"locus YHR013C, strain ard1, hits give low values",1.04
same,normalized growth,"locus YHR027C, strain rpn1, hits give low values",0.999
same,normalized growth,"locus YHR030C, strain SLT2, hits give low values",0.983
same,normalized growth,"locus YHR079C, strain IRE1 (second series), hits give low values",0.962
same,normalized growth,"locus YHR094C, strain hxt1, hits give low values",0.998
same,normalized growth,"locus YHR129C, strain ARP1, hits give low values",0.992
same,normalized growth,"locus YHR142W, strain chs7, hits give low values",1
same,normalized growth,"locus YHR200W, strain rpn10, hits give low values",0.971
same,normalized growth,"locus YIL066C, strain RNR3, hits give low values",0.908
same,normalized growth,"locus YIL073C, strain SPO22, hits give low values",1.08
same,normalized growth,"locus YIL125W, strain kgd1, hits give low values",0.993
same,normalized growth,"locus YIR030C, strain dcg1, hits give low values",0.993
same,normalized growth,"locus YJL092W, strain hpr5, hits give low values",0.996
same,normalized growth,"locus YJL095W, strain BCK1 (second series), hits give low values",1
same,normalized growth,"locus YJL095W, strain BCK1, hits give low values",0.843
same,normalized growth,"locus YJL115W, strain asf1, hits give low values",0.998
same,normalized growth,"locus YJL129C, strain trk1, hits give low values",0.994
same,normalized growth,"locus YJL134W, strain LCB3, hits give low values",1.01
same,normalized growth,"locus YJL154C, strain vps35, hits give low values",1
same,normalized growth,"locus YJL164C, strain tpk1, hits give low values",1
same,normalized growth,"locus YJL166W, strain qcr8, hits give low values",1.01
same,normalized growth,"locus YJL168C, strain set2, hits give low values",0.998
same,normalized growth,"locus YJL187C, strain SWE1 (second series), hits give low values",0.973
